# Assay results from PubChem BioAssay (NCI).
# About 79,000 compounds went through this panel and 15% of them were active in at least one assay; those are over-represented in the sample as a whole. Values without a mark were called inactive. Calls of active or inactive are those of the source. Rule as the data show it: active = growth inhibition above about 70%; inactive = the rest.
# Assay: NCI Yeast Anticancer Drug Screen. Data for the rad50 strain (AID 155);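 also: 0% = growth of vehicle-only cultures of the same strain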
# Conditions: S. cerevisiae rad50 strain growth inhibition; at 50.0 µM; hits give high values
# Procedure, shortened: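 Readout: growth inhibition relative to vehicle-treated cultures. Compound exposure was carried out in a genetically defined yeast strain deficient in DNA damage repair.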
row,SMILES,growth inhibition
1,CC1(C(Cl)Cl)C=CC(=O)c2ccccc21 (stereo not given),37%
2,NC(C(F)(F)F)(C(F)(F)F)P(=O)(Cc1ccccc1)Cc1ccccc1,-8.35%
3,COC1CCC(C(C)(C)C)CC1 (stereo not given),2.45%
4,O=C(NCCc1c(-c2ccccc2)[nH]c2ccccc12)C1CCCCC1,-10.6%
5,CCCCC1CCC2CCCCC2C1 (stereo not given),3.4%
6,Cc1cc(=O)n2[nH]nnc2n1,10.5%
7,COC(=O)CNC(=O)C(Cc1ccccc1)NC(=O)OCc1ccccc1 (stereo not given),-4.95%
8,C=CCSc1ccc(Cl)cc1[N+](=O)[O-],18.8%
9,N#CC1(OC2OC(CO)C(O)C(O)C2O)C=CCC1 (stereo not given),8.1%
10,Brc1cc2ccccc2nc1-c1ccccc1,-2.3%
11,CN(C)NC(=O)Nc1cccc2ccccc12,-25.2%
12,COC(=O)C(CC(=O)Nc1ccc(Cl)c(Cl)c1)C(=O)C(=O)NC1C2CC3CC(C2)CC1C3 (stereo not given),-3.15%
13,CCOC(=O)C1C(C)C2(C#N)C(=N)OC1(C)C2(C#N)C#N (stereo not given),21.5%
14,S=c1sc2c(Cl)nc(Cl)nc2n1-c1ccccc1,-17.2%
15,COc1ccc(C=Nc2ccc(O)cc2)cc1,5.45%
16,COc1cc(C(O)CCBr)c(OC)cc1C (stereo not given),-23.2%
17,COc1ccc(/C=N/N=C/c2ccc(OC)cc2)cc1,22.3%
18,CCCCCCCCOC(=O)c1cc([N+](=O)[O-])c(Sc2ncnc3nc[nH]c23)c([N+](=O)[O-])c1,32%
19,CN1CCN(C(=O)NC2CCCCC2)CC1,-2.1%
20,O=CC1=CCC2c3[nH]c4ccccc4c3CCN2C1 (stereo not given),24.9%

row,SMILES,growth inhibition
1,C=C1C(=O)OC2C1C(OC(=O)/C(=C/C)COC(C)=O)CC1(CO1)C1C(OC(=O)/C(=C/C)CO)C=C(C)C21 (stereo not given),-20.6%
2,CCc1ccccc1OCC(O)CO (stereo not given),-21.9%
3,Cc1ccc2nc(CN(CCO)CCO)cc(=O)n2c1,34.4%
4,CCOC(=O)C(C)(C(C)=O)c1nc(=S)[nH]c(=S)[nH]1 (stereo not given),4.2%
5,CCCCCCCCCCCCCCCCS(=O)(=O)N/N=C(\c1ccc(C(C)C)cc1)N1CCOCC1,1.3%
6,NC(=O)C(=CNC(=S)Nc1ccc(S(=O)(=O)Nc2ccccn2)cc1)C(N)=O,-31.8%
7,CCOC(=O)C1CC(=O)c2cc(OC)c(OC)cc2C1c1ccc(OC)c(OC)c1 (stereo not given),1.85%
8,COC(=O)c1cc2cccn2cn1,-5.9%
9,O=C1c2cc([N+](=O)[O-])cc3cc([N+](=O)[O-])cc(c23)C(=O)N1CCNCCNCCNCCN1C(=O)c2cc([N+](=O)[O-])cc3cc([N+](=O)[O-])cc(c23)C1=O,85.1% (active)
10,C1CSCCSCSCCS1,32.1%
11,CCCCCCCCCCCO/N=C\c1c2c(O)c3c(O)c(C)c4c(c3c1O)C(=O)C(C)(O/C=C\C(OC)C(C)C(OC(C)=O)C(C)C(O)C(C)C(O)C(C)/C=C\C=C(\C)C(=O)N2)O4 (stereo not given),-4.75%
12,CC1(C)c2ccccc2C(=O)c2ccccc21,8.1%
13,CCC(CC)OCc1ccccc1,12.1%
14,CCCCCCC(C)(O)C(C)O (stereo not given),27.8%
15,CC[N+](C)(CC)c1cccc(OC(=O)N2CCCCC2)c1,7.8%
16,S=C1Cc2c(-c3ccccc3)cc(-c3ccc(Cl)cc3)nc2-c2ccccc2N1,8.75%
17,CCCC(=O)/C=C\c1ccccc1,21.6%
18,Cc1ccc(S(=O)(=O)NCNS(=O)(=O)c2ccc(C)cc2)cc1,-37.5%
19,N#C/C(=C\C=C\c1ccccc1)C(N)=O,-57.8%
20,O=C(C#CP(=O)(O)c1ccccc1)c1ccccc1,22.5%

# Assay: NCI Yeast Anticancer Drug Screen. Data for the mec2-1 strain (AID 157)
# Conditions: S. cerevisiae mec2-1 strain, at 50.0 µM, hits give high values
# Procedure, shortened: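 Yeast mec2-1 mutant treated with compound. Readout: growth inhibition vs vehicle controls.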
row,SMILES,growth inhibition
1,CC1(C(Cl)Cl)C=CC(=O)c2ccccc21 (stereo not given),35.6%
2,NC(C(F)(F)F)(C(F)(F)F)P(=O)(Cc1ccccc1)Cc1ccccc1,-47.4%
3,COC1CCC(C(C)(C)C)CC1 (stereo not given),-11.6%
4,O=C(NCCc1c(-c2ccccc2)[nH]c2ccccc12)C1CCCCC1,17.9%
5,CCCCC1CCC2CCCCC2C1 (stereo not given),-2.5%
6,Cc1cc(=O)n2[nH]nnc2n1,17.6%
7,COC(=O)CNC(=O)C(Cc1ccccc1)NC(=O)OCc1ccccc1 (stereo not given),-3.75%
8,C=CCSc1ccc(Cl)cc1[N+](=O)[O-],-3.4%
9,N#CC1(OC2OC(CO)C(O)C(O)C2O)C=CCC1 (stereo not given),-33%
10,Brc1cc2ccccc2nc1-c1ccccc1,-7.95%
11,CN(C)NC(=O)Nc1cccc2ccccc12,-22.3%
12,COC(=O)C(CC(=O)Nc1ccc(Cl)c(Cl)c1)C(=O)C(=O)NC1C2CC3CC(C2)CC1C3 (stereo not given),13.8%
13,CCOC(=O)C1C(C)C2(C#N)C(=N)OC1(C)C2(C#N)C#N (stereo not given),19.1%
14,S=c1sc2c(Cl)nc(Cl)nc2n1-c1ccccc1,-4.95%
15,COc1ccc(C=Nc2ccc(O)cc2)cc1,-2.3%
16,COc1cc(C(O)CCBr)c(OC)cc1C (stereo not given),-19.8%
17,COc1ccc(/C=N/N=C/c2ccc(OC)cc2)cc1,0.7%
18,CCCCCCCCOC(=O)c1cc([N+](=O)[O-])c(Sc2ncnc3nc[nH]c23)c([N+](=O)[O-])c1,30%
19,CN1CCN(C(=O)NC2CCCCC2)CC1,-10.9%
20,O=CC1=CCC2c3[nH]c4ccccc4c3CCN2C1 (stereo not given),20.5%

row,SMILES,growth inhibition
1,C=C1C(=O)OC2C1C(OC(=O)/C(=C/C)COC(C)=O)CC1(CO1)C1C(OC(=O)/C(=C/C)CO)C=C(C)C21 (stereo not given),-19%
2,CCc1ccccc1OCC(O)CO (stereo not given),-2.45%
3,Cc1ccc2nc(CN(CCO)CCO)cc(=O)n2c1,4.95%
4,CCOC(=O)C(C)(C(C)=O)c1nc(=S)[nH]c(=S)[nH]1 (stereo not given),7.55%
5,CCCCCCCCCCCCCCCCS(=O)(=O)N/N=C(\c1ccc(C(C)C)cc1)N1CCOCC1,-18.4%
6,NC(=O)C(=CNC(=S)Nc1ccc(S(=O)(=O)Nc2ccccn2)cc1)C(N)=O,-8.3%
7,CCOC(=O)C1CC(=O)c2cc(OC)c(OC)cc2C1c1ccc(OC)c(OC)c1 (stereo not given),-14.1%
8,COC(=O)c1cc2cccn2cn1,-11.3%
9,O=C1c2cc([N+](=O)[O-])cc3cc([N+](=O)[O-])cc(c23)C(=O)N1CCNCCNCCNCCN1C(=O)c2cc([N+](=O)[O-])cc3cc([N+](=O)[O-])cc(c23)C1=O,90.4% (active)
10,C1CSCCSCSCCS1,11.8%
11,CCCCCCCCCCCO/N=C\c1c2c(O)c3c(O)c(C)c4c(c3c1O)C(=O)C(C)(O/C=C\C(OC)C(C)C(OC(C)=O)C(C)C(O)C(C)C(O)C(C)/C=C\C=C(\C)C(=O)N2)O4 (stereo not given),-4.75%
12,CC1(C)c2ccccc2C(=O)c2ccccc21,6.65%
13,CCC(CC)OCc1ccccc1,9.4%
14,CCCCCCC(C)(O)C(C)O (stereo not given),8.5%
15,CC[N+](C)(CC)c1cccc(OC(=O)N2CCCCC2)c1,3.45%
16,S=C1Cc2c(-c3ccccc3)cc(-c3ccc(Cl)cc3)nc2-c2ccccc2N1,-3.85%
17,CCCC(=O)/C=C\c1ccccc1,-3.7%
18,Cc1ccc(S(=O)(=O)NCNS(=O)(=O)c2ccc(C)cc2)cc1,-7%
19,N#C/C(=C\C=C\c1ccccc1)C(N)=O,-27.6%
20,O=C(C#CP(=O)(O)c1ccccc1)c1ccccc1,16.4%
